Source: the supplement of paper PMC11732987, “Enantioselective OTUD7B fragment discovery through chemoproteomics screening and high-throughput optimisation” (Communications Chemistry, 2025)

Columns and labels:
Experiment in all cases: log2 ratio of Biotin-Ahx-Ub-VS probe labelling (fragment/DMSO); higher = less target engagement (more negative = stronger competition), active = hit call of the paper (q ≤ 0.05, log2 ratio ≤ -1)
Details in all cases: compound concentration: 200 uM; treatment time: 3 h
OTUD6B = target: T1, OTUD6B (UniProt Q8N6M0)
T1 sequence (whole entry): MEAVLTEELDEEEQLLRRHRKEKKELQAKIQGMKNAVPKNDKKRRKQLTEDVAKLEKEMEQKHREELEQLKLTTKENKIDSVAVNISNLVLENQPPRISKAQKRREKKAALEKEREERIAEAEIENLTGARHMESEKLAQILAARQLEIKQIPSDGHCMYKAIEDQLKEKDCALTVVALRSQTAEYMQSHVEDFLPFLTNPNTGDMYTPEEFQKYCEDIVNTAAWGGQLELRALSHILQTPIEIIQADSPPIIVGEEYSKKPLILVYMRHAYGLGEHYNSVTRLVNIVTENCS
Method in brief: (§1)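 HEK293T lysate, 495 µg per sample in Tris/CHAPS/IGEPAL buffer with protease inhibitors, was treated in triplicate with fragment at 200 µM or vehicle for 3 h and then with Biotin-Ahx-Ub-VS at 0.5 µM final for 1 h. Labelled DUBs were NeutrAvidin-enriched, digested with LysC and trypsin, and run by diaPASEF LC-MS/MS. Spectronaut label-free quantities were global-median-normalised, and values are average log2 fragment/vehicle ratios by unpaired t-test on proteins with ≥2 unique peptides.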

OTUD7B = target: T2, OTUD7B (UniProt Q6GQQ9)
T2 sequence (whole entry): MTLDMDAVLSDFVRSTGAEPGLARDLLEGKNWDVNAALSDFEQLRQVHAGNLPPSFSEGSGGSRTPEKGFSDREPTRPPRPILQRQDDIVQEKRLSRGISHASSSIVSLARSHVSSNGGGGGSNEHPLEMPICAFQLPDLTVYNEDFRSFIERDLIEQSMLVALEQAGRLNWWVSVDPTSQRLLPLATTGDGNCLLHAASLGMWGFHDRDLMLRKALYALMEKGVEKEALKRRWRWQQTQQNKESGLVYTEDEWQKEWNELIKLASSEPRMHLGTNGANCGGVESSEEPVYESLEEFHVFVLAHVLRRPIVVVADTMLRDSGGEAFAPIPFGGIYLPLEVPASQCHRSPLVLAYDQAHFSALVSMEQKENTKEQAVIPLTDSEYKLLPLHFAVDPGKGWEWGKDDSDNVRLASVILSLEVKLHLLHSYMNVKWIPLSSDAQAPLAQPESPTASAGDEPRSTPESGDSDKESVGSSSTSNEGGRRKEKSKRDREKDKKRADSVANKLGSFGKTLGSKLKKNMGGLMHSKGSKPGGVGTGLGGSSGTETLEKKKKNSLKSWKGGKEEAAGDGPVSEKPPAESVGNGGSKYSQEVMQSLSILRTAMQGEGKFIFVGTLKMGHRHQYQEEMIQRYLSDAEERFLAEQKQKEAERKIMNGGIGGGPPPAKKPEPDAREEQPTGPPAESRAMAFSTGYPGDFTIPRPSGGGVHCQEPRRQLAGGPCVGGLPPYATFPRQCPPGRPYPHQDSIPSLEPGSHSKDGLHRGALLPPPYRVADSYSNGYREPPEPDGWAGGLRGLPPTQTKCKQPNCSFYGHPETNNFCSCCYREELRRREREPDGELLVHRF
Method in brief: as §1

PRPF8 = PRPF8 (UniProt Q6P2Q9)
Method in brief: as §1

PSMD7 = target: T3, PSMD7 (UniProt P51665)
T3 sequence (whole entry): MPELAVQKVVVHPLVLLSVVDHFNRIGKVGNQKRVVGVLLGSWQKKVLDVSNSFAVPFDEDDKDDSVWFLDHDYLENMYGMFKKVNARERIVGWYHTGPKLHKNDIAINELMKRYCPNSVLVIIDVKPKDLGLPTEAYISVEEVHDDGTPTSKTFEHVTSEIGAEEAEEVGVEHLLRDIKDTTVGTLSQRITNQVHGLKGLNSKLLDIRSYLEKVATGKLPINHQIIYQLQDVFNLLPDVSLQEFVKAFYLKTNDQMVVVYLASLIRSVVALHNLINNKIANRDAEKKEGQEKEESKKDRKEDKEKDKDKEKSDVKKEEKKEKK
Method in brief: as §1

UCHL1 = UCHL1 (UniProt P09936)
Method in brief: as §1

UCHL3 = target: T4, UCHL3 (UniProt P15374)
T4 sequence (whole entry): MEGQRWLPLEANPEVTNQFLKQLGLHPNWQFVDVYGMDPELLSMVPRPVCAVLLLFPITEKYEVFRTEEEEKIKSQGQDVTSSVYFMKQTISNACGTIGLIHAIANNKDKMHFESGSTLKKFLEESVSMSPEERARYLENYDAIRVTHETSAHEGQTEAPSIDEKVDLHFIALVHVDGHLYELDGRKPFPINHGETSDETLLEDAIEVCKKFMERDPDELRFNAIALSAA
Method in brief: as §1

UCHL5 = target: T5, UCHL5 (UniProt Q9Y5K5)
T5 sequence (whole entry): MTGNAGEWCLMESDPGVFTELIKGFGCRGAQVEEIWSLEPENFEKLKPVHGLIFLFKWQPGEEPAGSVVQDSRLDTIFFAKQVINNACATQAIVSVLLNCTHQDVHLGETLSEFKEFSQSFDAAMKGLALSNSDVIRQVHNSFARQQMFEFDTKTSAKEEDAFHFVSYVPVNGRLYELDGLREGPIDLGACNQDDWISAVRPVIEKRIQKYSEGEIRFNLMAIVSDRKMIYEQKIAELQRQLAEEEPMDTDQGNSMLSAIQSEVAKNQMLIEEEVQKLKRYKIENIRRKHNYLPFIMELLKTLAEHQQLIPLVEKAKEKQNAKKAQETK
Method in brief: as §1

USP10 = USP10 (UniProt Q14694)
Method in brief: as §1

USP15 = target: T6, USP15 (UniProt Q9Y4E8)
T6 sequence (whole entry): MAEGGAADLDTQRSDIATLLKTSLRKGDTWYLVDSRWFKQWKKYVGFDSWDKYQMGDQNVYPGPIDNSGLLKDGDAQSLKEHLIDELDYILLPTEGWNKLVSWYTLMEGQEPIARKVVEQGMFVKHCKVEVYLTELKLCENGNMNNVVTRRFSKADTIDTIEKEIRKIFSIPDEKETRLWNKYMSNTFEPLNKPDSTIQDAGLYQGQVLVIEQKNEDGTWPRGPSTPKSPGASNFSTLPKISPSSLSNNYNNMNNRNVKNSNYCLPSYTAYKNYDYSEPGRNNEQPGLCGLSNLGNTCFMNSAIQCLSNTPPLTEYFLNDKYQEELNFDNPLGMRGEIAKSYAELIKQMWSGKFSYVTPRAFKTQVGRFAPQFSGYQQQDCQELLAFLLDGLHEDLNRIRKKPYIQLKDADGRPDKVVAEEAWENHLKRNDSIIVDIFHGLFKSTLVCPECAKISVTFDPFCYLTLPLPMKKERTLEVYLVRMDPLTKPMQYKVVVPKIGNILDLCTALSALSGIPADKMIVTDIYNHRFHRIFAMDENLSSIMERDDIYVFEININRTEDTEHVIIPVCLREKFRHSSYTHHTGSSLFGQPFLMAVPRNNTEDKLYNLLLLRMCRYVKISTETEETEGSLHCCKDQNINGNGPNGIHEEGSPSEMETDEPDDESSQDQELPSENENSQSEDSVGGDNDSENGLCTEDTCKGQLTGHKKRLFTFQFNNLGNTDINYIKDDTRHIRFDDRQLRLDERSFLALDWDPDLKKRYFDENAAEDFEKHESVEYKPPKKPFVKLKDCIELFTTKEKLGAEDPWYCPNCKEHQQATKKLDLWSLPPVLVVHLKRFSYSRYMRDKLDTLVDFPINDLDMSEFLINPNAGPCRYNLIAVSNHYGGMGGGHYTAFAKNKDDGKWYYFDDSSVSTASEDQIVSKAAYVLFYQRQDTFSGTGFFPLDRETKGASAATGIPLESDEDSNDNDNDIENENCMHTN
Method in brief: as §1

USP16 = USP16 (UniProt Q9Y5T5)
Method in brief: as §1

Measured: log2 ratio of Biotin-Ahx-Ub-VS probe labelling

Sequence of USP16 (Q9Y5T5 whole entry, looked up): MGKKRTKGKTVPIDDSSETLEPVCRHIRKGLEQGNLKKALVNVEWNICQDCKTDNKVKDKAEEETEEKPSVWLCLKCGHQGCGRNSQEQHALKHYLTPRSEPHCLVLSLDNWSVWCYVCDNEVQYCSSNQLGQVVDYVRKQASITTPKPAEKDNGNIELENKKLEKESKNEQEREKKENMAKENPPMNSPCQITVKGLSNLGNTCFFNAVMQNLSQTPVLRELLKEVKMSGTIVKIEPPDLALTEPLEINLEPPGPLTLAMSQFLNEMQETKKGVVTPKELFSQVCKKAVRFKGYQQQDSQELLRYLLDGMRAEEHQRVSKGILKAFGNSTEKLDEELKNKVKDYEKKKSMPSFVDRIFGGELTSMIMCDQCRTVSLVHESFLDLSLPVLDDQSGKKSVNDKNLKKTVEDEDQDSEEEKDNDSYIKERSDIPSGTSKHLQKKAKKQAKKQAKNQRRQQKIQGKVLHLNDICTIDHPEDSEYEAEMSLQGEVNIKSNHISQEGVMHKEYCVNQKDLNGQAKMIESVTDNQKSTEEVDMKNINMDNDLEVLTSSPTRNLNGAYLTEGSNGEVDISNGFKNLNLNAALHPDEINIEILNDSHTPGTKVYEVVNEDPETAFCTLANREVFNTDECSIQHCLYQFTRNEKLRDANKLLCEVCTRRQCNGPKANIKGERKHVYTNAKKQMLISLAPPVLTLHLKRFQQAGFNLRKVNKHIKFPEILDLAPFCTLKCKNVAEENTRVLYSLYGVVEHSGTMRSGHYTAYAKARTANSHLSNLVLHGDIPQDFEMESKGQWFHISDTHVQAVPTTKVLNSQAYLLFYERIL
Sequence of USP10 (Q14694 whole entry): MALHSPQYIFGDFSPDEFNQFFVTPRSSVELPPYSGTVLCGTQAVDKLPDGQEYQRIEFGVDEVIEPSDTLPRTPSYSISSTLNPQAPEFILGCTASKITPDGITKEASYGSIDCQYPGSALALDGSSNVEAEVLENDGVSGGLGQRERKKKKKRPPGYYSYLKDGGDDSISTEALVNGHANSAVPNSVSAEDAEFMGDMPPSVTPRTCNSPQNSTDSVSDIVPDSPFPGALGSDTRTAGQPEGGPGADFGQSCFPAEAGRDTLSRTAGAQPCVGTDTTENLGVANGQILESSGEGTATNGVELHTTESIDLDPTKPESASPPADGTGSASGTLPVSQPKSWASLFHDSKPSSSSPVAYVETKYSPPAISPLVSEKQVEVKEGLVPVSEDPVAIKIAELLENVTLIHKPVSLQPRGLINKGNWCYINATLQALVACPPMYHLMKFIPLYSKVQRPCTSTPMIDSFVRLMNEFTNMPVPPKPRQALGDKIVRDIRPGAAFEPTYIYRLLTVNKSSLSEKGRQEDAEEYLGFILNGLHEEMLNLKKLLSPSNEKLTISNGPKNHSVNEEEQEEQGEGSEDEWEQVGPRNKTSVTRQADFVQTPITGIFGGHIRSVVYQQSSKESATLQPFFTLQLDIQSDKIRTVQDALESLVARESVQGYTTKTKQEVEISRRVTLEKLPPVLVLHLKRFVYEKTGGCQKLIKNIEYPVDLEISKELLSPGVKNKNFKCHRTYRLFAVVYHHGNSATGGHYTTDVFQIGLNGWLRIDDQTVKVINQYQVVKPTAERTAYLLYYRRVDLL
Sequence of UCHL1 (P09936 whole entry, looked up): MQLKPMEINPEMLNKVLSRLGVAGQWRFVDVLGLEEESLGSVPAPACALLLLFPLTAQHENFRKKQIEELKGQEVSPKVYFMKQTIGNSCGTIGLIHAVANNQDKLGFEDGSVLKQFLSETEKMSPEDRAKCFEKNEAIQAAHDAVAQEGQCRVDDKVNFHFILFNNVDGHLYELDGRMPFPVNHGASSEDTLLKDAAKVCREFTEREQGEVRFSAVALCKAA

COc1cc(Cl)c(C)cc1NC(=O)CCl
inactive: OTUD6B -0.418 | OTUD7B -0.345 | PRPF8 -0.193 | PSMD7 -0.352 | UCHL3 0.146 | UCHL5 -0.348 | USP10 -0.183 | USP15 -0.24 | USP16 -0.634
active: UCHL1 -1.57
